Screens from PubChem.
Rows were chosen to be rich in hits. Some 4.1% of all compounds tested hit in one or more screens of this group.
DAX1 inh-1 – inhibitors of DAX1 repression of SF-1 activated StAR promoter | HEK293T StAR-luciferase reporter, SF-1/DAX-1 repression relief | inhibition, % at 6.8 µM | 370,000 tested, 1.1% active | AID 652010;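 active means inhibition above the mean over all tested compounds plus 3 SD, cut at about 3.6% in these data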;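 further: higher inhibition means more luminescence from relief of DAX-1 repression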
ssDAF12 agonist – S. stercoralis DAF-12 activation, primary screen. 370,000 tested, 1% active. HEK293 ssDAF-12/GRIP1 lit1-tk-luc reporter, luminescence; % of 3 µM dafachronic acid response. activation, % at 6.8 µM;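 active means activation above the mean over all tested compounds plus 3 SD, cut at about 0.9% in these data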
hgDAF-12 ag – hgDAF-12 agonism, primary luciferase screen; activation, % at 6.8 µM; HEK293 GAL4-hgDAF12 UAS-luciferase reporter, agonist luminescence; normalized to butyrate control; 370,000 tested, 1.8% active;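 active means activation above a cutoff set at the mean of all screened compounds plus 3 SD, cut at about 10% in these data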
hcDAF12 agonist – H. contortus DAF-12 activation, primary screen. HEK293 hcDAF-12 lit1-tk-luc reporter, luminescence; 0% DMSO, 100% Δ7-dafachronic acid. activation, % at 6.8 µM. AID 652067. 370,000 tested, 1.4% active;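 active means activation above the mean of all tested compounds plus 3 SD, cut at about 5.5% in these data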
DAX1 inh-2 – NR0B1 (DAX1) inhibition; P51843; HEK293 Gal4-DAX1 luciferase reporter, luminescence; inhibition, % at 6.75 µM; 340,000 tested, 0.99% active; AID 504766;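 active means inhibition above the mean over all tested compounds plus 3 SD, cut at about 4.2% in these data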;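 further: inhibition shows as a rise in luminescence from relieved DAX1 repression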
Target sequence (P51843 207-470 limits assumed): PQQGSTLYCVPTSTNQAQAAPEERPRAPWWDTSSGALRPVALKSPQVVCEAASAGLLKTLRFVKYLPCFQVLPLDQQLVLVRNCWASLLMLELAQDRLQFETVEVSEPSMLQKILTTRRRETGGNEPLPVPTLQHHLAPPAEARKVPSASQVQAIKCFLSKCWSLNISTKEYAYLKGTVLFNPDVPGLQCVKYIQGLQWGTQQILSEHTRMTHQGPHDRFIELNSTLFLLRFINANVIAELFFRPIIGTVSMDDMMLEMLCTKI
Large screens that a line does not name were inactive.

COc1ccc(NCC(=O)Nc2cc(S(=O)(=O)N3CCOCC3)ccc2N2CCOCC2)c(OC)c1	DAX1 inh-2 7.1
COCC(=O)N1CCC(Oc2ccc(C(=O)N3CCCCCC3)cc2)CC1	none
COc1ccc(Cl)cc1NC(=O)/C=C\C(=O)O	ssDAF12 agonist 0.9
Cc1ccccc1C(=O)N(Cc1ccccn1)CC1CCCO1 (centres undefined)	none (no result: DAX1 inh-2)
COc1ccc(NC(=O)c2cnc3sccn3c2=O)cc1	ssDAF12 agonist 0.9
O=C(Nc1ccccc1)C1=C[C@@H](c2ccc(Br)cc2)C[C@@H](OCCCCO)O1	none
O=C(Cc1cccs1)NC1CCCCN(Cc2cccc(Cl)c2)C1=O (centres undefined)	none (no result: DAX1 inh-2)
O=C(NC(Cc1c[nH]c2ccccc12)C(=O)O)c1cccc(S(=O)(=O)N2CCCCC2)c1 (centres undefined)	hcDAF12 agonist 5.7
O=C(Nc1ccc(Cl)cc1)c1ccc(OCC2CCCO2)cc1 (centres undefined)	hgDAF-12 ag 12.6
Cc1cccc2nc(CSc3ccc(Cl)cc3)cn12	DAX1 inh-1 4.2, hgDAF-12 ag 12
O=C(c1ccccc1)N1CCc2ccccc21	none
CCOC(=O)[C@@]12CCCC=C1N(CCc1ccc(Cl)cc1)C(=O)[C@H]2CC(=O)N1CCOCC1	none (no result: DAX1 inh-2)
Cc1ccc2c(c1)N(CC(=O)NCCc1c[nH]c3ccccc13)C(=O)CO2	ssDAF12 agonist 0.9
CCOc1ccc(NC(=O)Cc2cccc3ccccc23)c([N+](=O)[O-])c1	ssDAF12 agonist 6.7
CN(C)c1ccc(/C=C2/NC(=O)NC2=O)cc1	hgDAF-12 ag 11
N#Cc1cccc(NC(=O)OC2CC3CC2[C@H]2CCCCN2C3)c1 (some centres undefined)	none (no result: DAX1 inh-2)
CNC(=O)COc1ccc(C=O)cc1OC	none
CCC(NC(=O)c1cc(COc2ccc(Cl)cc2OC)on1)c1ccncc1 (centres undefined)	hgDAF-12 ag 12
COc1ccc(Cc2c(-c3ccccc3)nc3ccc(C)cn23)c(C)c1	DAX1 inh-1 3.9, ssDAF12 agonist 1.5, hgDAF-12 ag 14.4 (no result: DAX1 inh-2)
CCOc1ccc(N(Cc2ccc(C(=O)O)cc2)S(=O)(=O)c2ccc(C)cc2)cc1	ssDAF12 agonist 1.5
CCOC(=O)c1cccc(-c2cc(C(=O)OC)c3n(c2=O)CCC3)c1	none (no result: DAX1 inh-2)
CC(C)NC(=O)C1C(c2ccccc2)=Nc2ccccc2N1C(=O)c1cc(Cl)cc(Cl)c1 (centres undefined)	none (no result: DAX1 inh-2)
Cc1ccccc1C(=O)N[C@H](C(=O)N1CCC[C@H]1C(=O)NCc1ccccc1)c1ccccc1	none (no result: DAX1 inh-2)
CC(NC(=O)NC12CC3CC(CC(C3)C1)C2)C1CCCO1 (centres undefined)	DAX1 inh-2 7.2
COc1ccc(S[C@]2(C(=O)N(C)C)CC(=O)N(c3ccccc3)[C@@H]2c2ccc(OC)cc2)cc1	hgDAF-12 ag 11.8 (no result: DAX1 inh-2)
CCOCc1c(C(=O)N2CCN(CC(=O)Nc3ccc(F)cc3)CC2)oc2ccccc12	ssDAF12 agonist 1.2
Cc1ccccc1NC(=O)COc1ccc(Br)cc1CNCCCO	DAX1 inh-2 5.2
CC(C)NC(=O)c1cc2ccccc2o1	DAX1 inh-2 5.1
O=C(O)COn1c(-c2ccc(Cl)cc2)nc2ccc(Cl)cc21	hcDAF12 agonist 6.2
Nc1c(-c2ccccc2)sc2ccc3ccccc3[n+]12	none
CC1=[N+](CC(=O)c2ccccc2)CCn2cccc21	ssDAF12 agonist 1.0 (no result: DAX1 inh-2)
Clc1ccc(/C=N/Nc2nc(Cl)nc3ccccc23)cc1	none
COc1cccc(CNC(=O)Cn2c(-c3ccccc3)cc(C(C)=O)c2C)c1	none (no result: DAX1 inh-2)
COc1cccc(-c2cc(N3C(=O)Nc4ccccc4N3O)n[nH]2)c1	DAX1 inh-2 4.8
COC(=O)[C@]12C[C@H](CC(=O)N3CCC(c4ccccc4)CC3)C(=O)N(CCc3ccc(OC)c(OC)c3)C1=C[C@H](C(C)(C)C)O[C@@H]2C	none (no result: DAX1 inh-2)
Cn1nnc2cc(C(=O)Nc3ccccc3)ccc21	ssDAF12 agonist 0.9, hgDAF-12 ag 11
Cc1ccc(Nc2cc(C)nc(-c3ccccc3O)n2)cc1	hgDAF-12 ag 12.5
CCCNC(=O)Nc1nc2ccccc2s1	hgDAF-12 ag 12, DAX1 inh-2 4.4
CCC[C@@H](/C=C/C(=O)OC(C)(C)C)Sc1ccccc1OC	none (no result: DAX1 inh-2)
C=CCN1C(=O)[C@@H](CC(=O)N2CCN(C(=O)C3CC3)CC2)[C@]2(C(=O)OC)CCCCC=C12	none (no result: DAX1 inh-2)
O=C(Nc1cccc(Cl)c1)OCCN1CCCC12CCC(c1ccccc1)CC2 (centres undefined)	none (no result: DAX1 inh-1, DAX1 inh-2)
C=CCNC(=O)N1CCN(Cc2nc3ccccc3c(=O)[nH]2)CC1	none (no result: DAX1 inh-2)
Cc1cc(C(=O)CSc2nnc(-c3ccccc3F)o2)c(C)n1Cc1cccs1	none
